This excerpt belongs to a sample that is enriched for hits.
VDR inh: Inhibitors of the vitamin D receptor (VDR): qHTS; AID 504847, 2011; Potency, µM, inactives show max response, negative = inhibition, most hits filed as inhibitors; VDR-SRC2-3 peptide fluorescence polarization, 2 h; Vitamin D3 receptor (Homo sapiens), P11473; 400,000 tested, 0.93% active; note: % is set by controls: 0 for no effect and ±100 for the full control effect
Target sequence (P11473 whole entry, looked up): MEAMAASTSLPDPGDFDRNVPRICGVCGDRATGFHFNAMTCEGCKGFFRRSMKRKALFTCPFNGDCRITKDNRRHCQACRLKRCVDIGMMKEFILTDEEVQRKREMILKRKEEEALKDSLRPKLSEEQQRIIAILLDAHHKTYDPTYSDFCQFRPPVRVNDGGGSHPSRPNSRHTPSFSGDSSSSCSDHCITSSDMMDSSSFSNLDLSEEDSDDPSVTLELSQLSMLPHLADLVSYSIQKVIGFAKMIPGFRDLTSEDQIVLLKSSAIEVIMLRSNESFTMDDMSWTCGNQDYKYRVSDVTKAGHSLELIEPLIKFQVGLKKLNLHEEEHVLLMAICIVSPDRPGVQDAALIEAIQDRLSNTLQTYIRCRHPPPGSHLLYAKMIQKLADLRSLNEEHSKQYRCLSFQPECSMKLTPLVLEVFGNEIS
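Compounds are added to VDR with labelled SRC2-3 coactivator peptide and held 2 h at room temperature. Inhibition of the VDR–peptide interaction is then read as a change in fluorescence polarization.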
Sfp PPTase inh: qHTS Assay for Inhibitors of Bacillus subtilis Sfp phosphopantetheinyl transferase (PPTase); Biochemical Sfp PPTase activity, qHTS; 310,000 tested, 3.5% active; 4'-phosphopantetheinyl transferase ffp (Bacillus subtilis), Q9F4F7; Potency, µM, without a hit: largest response in the series, negative = inhibition, hits mostly inhibitors;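 note: the enzyme is Sfp with the accession as filed and its product quenches rhodamine fluorescence; 0% = enzyme reaction without inhibitor and -100% = no enzyme wells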
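Sfp 15 nM + cpd, 15 min RT; start w/ rhodamine-CoA 5 uM, BHQ-2-YbbR 12.5 uM (final); 50 mM Hepes pH 7.6, 10 mM MgCl2, 0.01% NP-40, 0.01% BSA; read 525/598 nm at 0 and 30 min.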
G9a inh: qHTS Assay for Inhibitors of Histone Lysine Methyltransferase G9a | G9a H3K9 monomethylation, AlphaScreen, 2 h | Potency, µM (highest dose often 102 µM), for inactives: at the top dose activity, negative = inhibition, usual class: inhibitors | 350,000 tested, 8.8% active; note: % is set by controls: 0 for no effect and ±100 for the full control effect; nearly all actives have a fitted effect of over 75% in size
Target sequence (Q96KQ7 913-1193 limits assumed): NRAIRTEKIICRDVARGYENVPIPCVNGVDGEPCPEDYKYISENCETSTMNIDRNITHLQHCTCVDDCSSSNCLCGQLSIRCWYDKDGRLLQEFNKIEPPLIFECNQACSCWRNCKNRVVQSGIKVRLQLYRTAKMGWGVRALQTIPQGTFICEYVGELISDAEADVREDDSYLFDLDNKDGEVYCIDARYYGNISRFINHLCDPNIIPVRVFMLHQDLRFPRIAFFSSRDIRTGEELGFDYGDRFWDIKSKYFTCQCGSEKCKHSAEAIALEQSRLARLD
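AlphaScreen detection with an anti-monomethyl H3K9 antibody quantified product after a 2 h room-temperature reaction containing 500 nM biotinylated H3K9 peptide, 20 µM SAM and 20 nM enzyme, which had been preincubated 15 min with compound.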
Glioma ERSR ind: qHTS for Inducers of the Endoplasmic Reticulum Stress Response (ERSR) in Human Glioma: qHTS. AID 602332, 2012. U87-MG GRP78 promoter luciferase reporter, 16 h. 420,000 tested, 0.02% active. Potency, µM, for the others: top-dose activation, hits mostly activators; note: series mostly up to about 76 µM; % of control where 0% means no effect; nearly all actives have a fitted effect of over 35% in size
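Stably transfected U87-MG glioma cells carrying a GRP78-based luciferase sensor; 16 h compound incubation. Luminescence end-point read 10 min after Bright-Glo addition at room temperature.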
12-LOX inh: Primary qHTS assay for inhibitors of human arachidonate 12S-lipoxygenase (ALOX12): Round 2 | Polyunsaturated fatty acid lipoxygenase ALOX12 (Homo sapiens), P18054 | purified 12hLO, xylenol orange hydroperoxide absorbance | Potency, µM (series often up to 108 µM), for inactives: at the highest dose activity change, negative = inhibition, most hits filed as inhibitors | 580,000 tested, 1.1% active | AID 1671190, 2021; note: % is set by controls: 0 for no effect and ±100 for the full control effect
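Purified human 12hLO (150 nM final) in 25 mM Hepes, 0.01% Triton X-100, pH 7.0 was preincubated 15 min at room temperature with compound. Then 40 uM arachidonic acid was added, 30 min. Hydroperoxide was read by Fe-XO absorbance ratio 573/405 nm.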
* marks the source's active call; other numbers are inactive results; ? = inconclusive; nt = not tested or not shown; ! = a repeat was not active; [ ] = remark or other dose. Calls come from the whole dose curve; as a rule, active = well fitted curve in the direction sought with a large enough effect; inconclusive = small, poorly fitted or top-dose-only effect, or another doubt; inactive = no such curve, though single readings can be large; an effect the other way counts as inactive or inconclusive. Potency is the fitted concentration of half-maximal effect.

SMILES | VDR inh | Sfp PPTase inh | G9a inh | Glioma ERSR ind | 12-LOX inh
CCc1ccc(NC(=O)CS(=O)CC(=O)Nc2ccc(N3CCOCC3)cc2)cc1 (configuration not stated) | 0% | 7% | 50µM* | -4% | -16%
COc1cc(NC(=O)COc2c(C)cc(C)cc2[N+](=O)[O-])c(OC)cc1Cl | 3% | 50µM* | 22%[59 µM] | -1% | 1%
O=C(CCc1ccc(O)cc1)c1c(O)cc(O)cc1O | -23% | 50µM*! | 22%[59 µM] | 3% | ?
CCN1CCN(CCCNC(=O)c2ccc(/C=C3/Oc4ccccc4N(Cc4cccc(C)c4)C3=O)cc2)CC1 | -13% | 40µM* | -6%[0.0925 µM] | -1% | nt
Cc1ccccc1NC(=O)C(Cl)=C(Cl)Cl | ? | 2% | 25%[59 µM] | 35µM* | 1%
CN1C(=O)N(c2cccc(Cl)c2)C(C)(O)CC1(C)C (configuration not stated) | nt | nt | nt | nt | -3%
CCCCn1nc(C(=O)N[C@@H](Cc2ccccc2)C(=O)O)c2ccccc2c1=O | nt | nt | nt | nt | -27%
CCCNC(=O)NS(=O)(=O)c1ccc(Cl)cc1 | 7% | 7% | -4%[59 µM] | -4% | 6%
COc1cc(C(C#N)N2N=C(c3ccccc3)CC2c2ccccc2)ccc1O (configuration not stated) | 4% | -2% | -48%[59 µM] | 15% | 1%
COc1cc(CNc2ccc3[nH]c(=O)[nH]c3c2)ccc1OCc1ccc(F)cc1 | 5% | -5% | ? | 6% | ?
Cc1ccc(NC2c3ncccc3C(=O)N2Cc2cccs2)cc1C (configuration not stated) | 15% | 4% | 28µM* | 1% | ?
Cc1ccc(-c2csc3nnc(SCC(=O)N4CCN(Cc5ccccc5)CC4)n23)cc1 | -5% | -8% | 25µM* | 0% | 5%
COC(=O)CC1=C(C(=O)OC)C(c2ccc(C(=O)OC)cc2)C(C#N)=C(N)O1 (configuration not stated) | nt | nt | nt | nt | 1%
CCOc1cccc(CNCc2cccs2)c1OCc1ccccc1 | nt | nt | nt | nt | -17%
COc1cccc(NC(=O)CN(C)C(=O)c2ccc(N3CCCCC3)c([N+](=O)[O-])c2)c1 | 5% | nt | 20%[12.7 µM] | -1% | 4%
CC1=C(C(=O)Nc2ccccc2)C(c2ccccc2)NC(=S)N1 (configuration not stated) | nt | nt | nt | nt | -48%
Cn1cccc1CN1CCCC2(C1)C(=NC1CCCCC1)NC(=O)N2c1cc(F)cc(F)c1 (configuration not stated) | nt | nt | nt | nt | 8%[6.33 µM]
CCOC(=O)/C(=C\c1ccccc1)C(=O)c1cc(C(C)=O)c(Nc2ccccc2)s1 | ? | -7% | ? | -2% | 0%
O=c1c2oc3ccccc3c2[nH]c(=S)n1-c1ccccc1 | -19% | 50µM* | 8.9µM* | 4% | ?
COc1ccc(C(=O)NC(=S)NNC(=O)c2ccc(C)cc2)cc1 | -7% | nt | nt | 6% | ?
O=C(/C=C/c1ccc(O)c(O)c1)NC(=O)c1ccccc1O | -13% | -12% | 5%[12.7 µM] | 12% | 40µM*
CN1CCN(C(=O)c2ccc3c(c2)N(Cc2ccc(Cl)cc2)C(=O)c2ccccc2S3=O)CC1 (configuration not stated) | 3% | -1% | 79µM* | -4% | 67%
O=C(Cc1cccs1)N1CCN(c2cc(C(F)(F)F)ncn2)CC1 | nt | nt | nt | nt | 35µM*
CN(C)CCCN(C(=O)c1ccc(S(=O)(=O)N(C)Cc2ccccc2)cc1)c1nc2cc3c(cc2s1)OCO3 | 3% | ? | 50µM* | -8% | ?
NC(=O)/C(=C/c1ccco1)C(N)=S | -18% | 18µM* | 18µM* | -3% | ?
SMILES | VDR inh | Sfp PPTase inh | G9a inh | Glioma ERSR ind | 12-LOX inh
Cc1cc(C)c2cc(C(=O)NC3CCN(S(C)(=O)=O)CC3)[nH]c2c1 | nt | nt | nt | nt | 12%
Cc1ccc(Cl)cc1N1CCN(C(=O)Cc2cn(C)c3ccccc23)CC1 | -4% | -12% | 13µM* | -8% | ?
COc1ccc(-c2nnc3ccc(SCC(=O)N4CCOCC4)nn23)cc1 | -3% | -1% | 22µM* | 1% | 17%[57.4 µM]
CCOc1c(Br)cc(CNc2ccc(N3CCN(C(C)=O)CC3)cc2)cc1OC | -15% | -16% | 28µM* | -2% | ?
O=C(CNC(=O)c1ccco1)Nc1ccc(N2CCCCCC2)cc1 | -15% | nt | ? | 0% | 7%
Cc1ccc(C(=O)NC(=S)Nc2ccc(Oc3ccc(Cl)cc3)cc2)cc1 | 8% | 11% | -16% | 0% | 7.9µM*
O=C(COC(=O)c1cc(-c2ccc(Cl)s2)nc2ccccc12)NCc1ccco1 | 79µM* | 13µM* | ? | 0% | ?
CN1C[C@@H](NC(=O)c2cnccn2)C[C@H]1c1nc(-c2ccc(OC(F)(F)F)cc2)no1 | nt | nt | nt | nt | 35%[176 µM]
COc1ccccc1OCCCOc1ccc(C)cc1Br | 4% | 0% | 265% | -1% | -8%
CCN(C(=O)COC(=O)c1ccc2[nH]c3c(c2c1)CCCC3)C1CCS(=O)(=O)C1 (configuration not stated) | 3% | 9% | 50µM* | -3% | 11%
CCN(CC)c1nc2ccccc2nc1C(=O)Nc1ccc(OC)cc1 | nt | nt | nt | nt | 10%
COc1ccc(-c2csc(Nc3ccc(S(=O)(=O)Nc4cc(C)on4)cc3)n2)cc1C | 1% | -27% | 40µM* | 1% | ?
O=C(COC(=O)c1cccs1)c1ccc(OCc2ccccc2)cc1 | nt | nt | nt | nt | -2%
CCOc1cc(CNc2ccc(O)cc2)ccc1OCc1ccc(Cl)cc1Cl | 32µM* | ? | ? | 3% | nt
COc1ccc(CN(C(=O)c2ccc(S(=O)(=O)N(C)C)cc2)C(C)Cc2cccs2)cc1 (configuration not stated) | nt | nt | nt | nt | 2%
CN(C)/C=C/C(=O)/C=C/c1cn(-c2ncc(C(F)(F)F)cc2Cl)c2ccccc12 | 0% | -3% | 10µM* | 0% | 27%
COc1cccc(-c2ccc3ncnc(NCCN4CCOCC4)c3c2)c1 | 4% | 2% | 12%[0.501 µM] | -2% | ?
Cc1ccc(S(=O)(=O)N(C(=O)c2ccncc2)c2ccc(OC(=O)c3ccncc3)c3ccccc23)c(C)c1 | -9% | 45µM* | 1.6µM* | -17% | nt
CN1C[C@H](NCc2cccc3c2OCO3)CCC[C@@H](C(=O)NCc2cc(F)cc(F)c2)CC1=O | nt | nt | nt | nt | 1%
O=C(COc1ncnc2ccc(Br)cc12)NCc1ccccc1 | nt | nt | nt | nt | -7%
Fc1ccc(-c2ncc3ccccn23)cc1 | -13% | -21% | -21%[0.501 µM] | -1% | -9%
COc1cccc(/C=N/Nc2nnc(C)n2N)c1O | 18% | 7% | 14% | -4% | 27%
CC(=O)c1ccc(N2CCN(C(=S)NCc3ccco3)CC2)cc1 | -8% | 5% | 56µM* | 1% | -6%
Cn1cccc1Cc1nnc(SCC(=O)Nc2ccc(F)cc2)n1-c1ccc(F)cc1 | ? | -20% | 45µM* | -3% | 394%
Cc1cc2oc(=O)cc(CSc3nncn3C)c2cc1C(C)C | nt | nt | nt | nt | -1%
C=CCOc1ccc(C(=O)Nc2ccc(C)c(C)c2)cc1 | nt | nt | nt | nt | -4%

Assay outcomes from PubChem.
